A selection follows.
aSyn 5UTR act – Activators working through SNCA 5'UTR binding (MLPCN). activity score, % (tested at 7.5 µM), hits read low. alpha-synuclein 5'UTR reporter, activators screen. 300,000 compounds, 7.1% hits. AID 1814; in the data active means activity score below about -60%
* marks the source's active call; other numbers are inactive results.

SMILES	aSyn 5UTR act
O=C(Nc1ccn(Cc2ccc(Cl)cc2)n1)c1ccc2c(c1)OCO2	-70*
Cc1ccn2cc(CSc3ccccc3N)nc2c1	-97*
CNc1nc(-c2ccc(Cl)cc2)cs1	-204*
COc1cccc(N/N=C/c2cccc(Br)c2O)c1	-117*
CC[n+]1c(/C=C2\Sc3ccccc3N2C)ccc2cccc(C)c21	116
Cn1c(-c2ccc(-c3ccccc3)cc2)c[nH]c1=S	-173*
Cc1ccc(OCc2ccc(Br)cc2)c([N+](=O)[O-])n1	-141*
COc1ccc(Oc2nccc(-c3ccc(F)cc3)c2C#N)cc1	-82*
c1ccc(OCc2nc3ccccc3[nH]2)cc1	-153*
CCCC(=O)Nc1ccc(NC(=O)c2ccccc2F)cn1	-90*
Cc1ccc(-n2nc3ccc(NC(=O)c4cccc([N+](=O)[O-])c4C)cc3n2)cc1	-66*
O=C(Nc1ccc2c(c1)OCO2)c1c(F)cccc1F	-125*
COc1ccc(-c2cc(-c3c(O)c(OC)c4occc4c3OC)[nH]n2)cc1OC	-71*
O=C1c2ccccc2C(=O)N1CCc1ccccc1	-70*
Cc1ccc(C2Nc3ccc4ccccc4c3C3=C2C(=O)CC(C)(C)C3)o1 (stereo not given)	-73*
Cc1ccc(C(=O)Oc2ccc(/C=N/NC(N)=O)cc2)cc1	-124*
Cn1c(CNc2ccc(F)cc2)nc2ccccc21	-123*
O=C(/C=C\c1ccco1)Nc1cc([N+](=O)[O-])ccc1F	97
Nc1c(C(=O)C2CC2)sc2nc3c(cc12)CCC3	-161*
COc1cccc(C(=O)Nc2nnc(-c3ccccc3)s2)c1OC	-113*
CSCCC(=O)Nc1ccc(C(C)=O)cc1	-143*
Cc1ccc(C2NC(=O)c3c(sc4c3CCN(C)C4)N2)s1 (stereo not given)	-72*
CC1Cc2ccccc2N1C(=O)COc1ccc2c(c1)OCO2 (stereo not given)	-91*
CC(=O)Nc1cccc(NC(=O)c2ccc3[nH]c(C)c(C)c3c2)c1	-107*
O=C(CSc1nnc2c(n1)[nH]c1ccccc12)Nc1ccc2c(c1)OCO2	-80*
SMILES	aSyn 5UTR act
Cc1c(C(=O)Nc2ccccc2)cnn1-c1ccccc1	-68*
COC(=O)Cc1[nH]n(-c2nc3ccccc3s2)c(=O)c1C(C)=Nc1ccc(C)cc1	98
COc1cc(OC)cc(C(=O)Nc2ccccc2C(=O)N2CCCC2)c1	-123*
CNC(=S)Nc1cccc(-c2cnc3ccccc3n2)c1	-144*
CC1=C[C@@H](C)[C@@H](c2ccc(C(F)(F)F)cc2)OC1=O	-63*
Nc1c(C(=O)c2ccc(Cl)cc2)oc2ccccc12	-111*
O=C(Nc1ncc2c(n1)CC(c1ccco1)CC2=O)c1ccccc1 (stereo not given)	-72*
Cc1ccc(CSc2ncnc3c2cnn3-c2ccc(C)cc2)cc1	-93*
CN1/C(=C/C(=O)C2CCC2)Sc2ccccc21	-89*
CN1CCN(C2Cc3ccc(F)cc3Sc3cc(F)c(Cl)cc32)CC1 (stereo not given)	102
CCOc1ccc(-c2c(=O)n(OCc3ccc([N+](=O)[O-])cc3)c3ccccc3[n+]2[O-])cc1	-178*
CCOC(=O)C(C)N1C(=O)S/C(=C/c2cc(C)n(-c3ccccn3)c2C)C1=O (stereo not given)	-143*
c1ccc(-c2ccc(-n3ccnc3)cc2)cc1	-81*
O=C(Nc1ccccc1)c1ccc(Br)o1	-73*
O=C(O)c1ccc(Nc2nc(-c3cccnc3)cs2)cc1	-88*
CC1(C)CC(=O)c2c(nc(SCC(=O)Nc3nsc(-c4ccccc4)n3)c(C#N)c2-c2ccccc2)C1	74
CC1CN(S(=O)(=O)c2cc(C(=O)NCCC3=CCCCC3)ccc2Cl)CC(C)O1 (stereo not given)	-85*
CCCn1c(CNc2ccc(Br)cc2)nc2ccccc21	-119*
COc1ccc(C(=O)Nc2nnc(Cc3ccc(OC)c(OC)c3)s2)c(OC)c1	-82*
COc1ccc(-n2nc3ccccc3n2)cc1	-93*
Clc1ccccc1-c1nnc(-c2ccccc2Cl)o1	-158*
N/C(=N\N=C\c1cccc([N+](=O)[O-])c1)c1nonc1N	-150*
O=C(NCc1ccco1)c1ccc2c(c1)C(=O)c1ccccc1-2	-77*
C/C(=N\OCc1nc2ccccc2c(=O)n1/N=C/c1cc([N+](=O)[O-])ccc1O)c1ccccc1	-62*
CCOc1ccc(NC(=S)NC(=O)c2ccco2)cc1	-250*
SMILES	aSyn 5UTR act
COc1ccc(COc2cccnc2N)cc1	-91*
CCOC(=O)c1ccc(NC(=O)c2ccnn2C)cc1	-159*
COc1ccc(N/C=C/C(=O)c2ccc(Cl)cc2)cc1	-105*
Cc1ccc(N2CCN(C(=O)c3ccccc3NC(=O)c3ccccc3C(=O)O)CC2)cc1	-100*
CCOc1ccc(N2Nc3n[nH]c(N)c3N2)cc1	-65*
Cc1ccc(/C=C/C2=NN(C)C(=O)CC2)cc1	-104*
CCOC(=O)Cc1csc(NC(=O)/C=C\c2ccccc2)n1	-74*
CCOc1ccc(Nc2nc3ccccc3n3nnnc23)cc1	-82*

Assay outcomes: PubChem BioAssay, Broad Institute
